Unmarked numbers belong to inactive results.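 How the source made its calls: active means GFP response vs DMSO above 150% with enough events counted; inconclusive means fewer than 70 events counted for a yeast strain; inactive means the rest.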
assay: MEP2-GFP expression modulation in yeast, confirmation, flow cytometry, third cherry pick, S. cerevisiae (AID 504321);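 further: median per-cell GFP fluorescence by flow cytometry across all yeast cells; ratio of sample to DMSO median GFP so 100% equals the DMSO level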; settings: S. cerevisiae MEP2-GFP strain, 3 h, at 10 µM, hits give high values

| Structure (SMILES) | GFP response vs DMSO [%] |
| --- | --- |
| CN1CCN(c2ncnc3ccc(Br)cc23)CC1 | 101 |
| CCN1CCN(c2ncnc3ccc(Br)cc23)CC1 | 112 |
| Cc1ccc2c(c1N)C(=O)c1ccccc1C2=O | 103 |
| CN(C)C(=O)Oc1ccnc2cc(Cl)ccc12 | 108 |
| C/C(O)=C(\C#N)C(=O)Nc1cc(Br)ccc1Br | 112 |
| CN(C)C(=O)Oc1ccc(Cl)c2cccnc12 | 110 |

Source: PubChem BioAssay AID504321 (NMMLSC, 2011)
